In PubChem BioAssay AID1159580 (chemical genetic matrix, 2015):
Screen size: about 5,500 compounds; about 2,000 (36%) were called active. Inconclusive results (about 18%) are left out. Cut-off read from the data, not from the text of the source: active = normalized growth mostly below about 0.91 (no sharp cut-off); inconclusive = no clear call, values can overlap the other calls; inactive = mostly above about 0.92. Some of the results follow.

Assay: chemical genetic growth profiling, strain panel (AID 1159580);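 note: tested at 20 µM; growth read once vehicle control cultures reached saturation at 30 °C; 1 = growth at the plate median or of vehicle wells; lower values mean less growth of the strain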
Details: growth OD

Measured: normalized growth

O=c1oc2c(O)c(O)cc3c(=O)oc4c(O)c(O)cc1c4c23
active: S. cerevisiae deletion strains, locus YJR075W, strain HOC1, hits give low values 0.684 | S. cerevisiae deletion strains, locus YKL160W, strain elf1, hits give low values 0.82 | S. cerevisiae deletion strains, locus YKL190W, strain CNB1, hits give low values 0.712 | S. cerevisiae deletion strains, locus YKR001C, strain vps1, hits give low values 0.54 | S. cerevisiae deletion strains, locus YKR091W, strain srl3, hits give low values 0.924 | S. cerevisiae deletion strains, locus YLL001W, strain dnm1, hits give low values 0.747 | S. cerevisiae deletion strains, locus YLL026W, hits give low values 0.686 | S. cerevisiae deletion strains, locus YLL041C, strain sdh2, hits give low values 0.904 | S. cerevisiae deletion strains, locus YLR027C, strain aat2, hits give low values 0.772 | S. cerevisiae deletion strains, locus YLR039C, strain RIC1, hits give low values 0.407 | S. cerevisiae deletion strains, locus YLR058C, strain SHM2, hits give low values 0.578 | S. cerevisiae deletion strains, locus YLR221C, strain rsa3, hits give low values 0.717 | S. cerevisiae deletion strains, locus YLR258W, strain gsy2, hits give low values 0.747 | S. cerevisiae deletion strains, locus YLR262C, strain YPT6 (second series), hits give low values 0.648 | S. cerevisiae deletion strains, locus YLR262C, strain YPT6, hits give low values 0.556 | S. cerevisiae deletion strains, locus YLR268W, strain sec22, hits give low values 0.356 | S. cerevisiae deletion strains, locus YLR320W, strain mms22, hits give low values 0.617 | S. cerevisiae deletion strains, locus YLR330W, strain CHS5, hits give low values 0.584 | S. cerevisiae deletion strains, locus YLR342W, strain FKS1 (second series), hits give low values 0.401 | S. cerevisiae deletion strains, locus YLR342W, strain FKS1, hits give low values 0.628 | S. cerevisiae deletion strains, locus YLR357W, strain rsc2, hits give low values 0.627 | S. cerevisiae deletion strains, locus YLR370C, strain arc18, hits give low values 0.422 | S. cerevisiae deletion strains, locus YLR371W, strain rom2, hits give low values 0.605 | S. cerevisiae deletion strains, locus YLR384C, strain iki3, hits give low values 0.724 | S. cerevisiae deletion strains, locus YLR418C, strain cdc73, hits give low values 0.366 | S. cerevisiae deletion strains, locus YML016C, strain PPZ1, hits give low values 0.626 | S. cerevisiae deletion strains, locus YML032C, strain rad52, hits give low values 0.66 | S. cerevisiae deletion strains, locus YML120C, strain ndi1, hits give low values 0.581 | S. cerevisiae deletion strains, locus YML124C, strain tub3, hits give low values 0.778 | S. cerevisiae deletion strains, locus YMR058W, strain fet3, hits give low values 0.848 | S. cerevisiae deletion strains, locus YMR078C, strain ctf18, hits give low values 0.875 | S. cerevisiae deletion strains, locus YMR129W, hits give low values 0.886 | S. cerevisiae deletion strains, locus YMR205C, strain PFK2, hits give low values 0.685 | S. cerevisiae deletion strains, locus YMR223W, strain ubp8, hits give low values 0.612 | S. cerevisiae deletion strains, locus YMR231W, strain pep5, hits give low values 0.728 | S. cerevisiae deletion strains, locus YMR263W, strain SAP30, hits give low values 0.616 | S. cerevisiae deletion strains, locus YNL067W, strain RPL9B, hits give low values 0.572 | S. cerevisiae deletion strains, locus YNL071W, strain lat1, hits give low values 0.86 | S. cerevisiae deletion strains, locus YNL128W, strain TEP1, hits give low values 0.558 | S. cerevisiae deletion strains, locus YNL153C, strain GIM3, hits give low values 0.492 | S. cerevisiae deletion strains, locus YNL209W, strain ssb2, hits give low values 0.444 | S. cerevisiae deletion strains, locus YNL233W, strain BNI4, hits give low values 0.594 | S. cerevisiae deletion strains, locus YNL271C, strain bni1, hits give low values 0.885 | S. cerevisiae deletion strains, locus YNL298W, strain CLA4, hits give low values 0.907 | S. cerevisiae deletion strains, locus YNL307C, strain MCK1, hits give low values 0.787 | S. cerevisiae deletion strains, locus YNL322C, strain KRE1 (second series), hits give low values 0.685 | S. cerevisiae deletion strains, locus YNR049C, strain mso1, hits give low values 0.896 | S. cerevisiae deletion strains, locus YNR052C, strain pop2, hits give low values 0.365 | S. cerevisiae deletion strains, locus YOL147C, strain pex11, hits give low values 0.658 | S. cerevisiae deletion strains, locus YOR001W, strain rrp6, hits give low values 0.735 | S. cerevisiae deletion strains, locus YOR061W, strain CKA2, hits give low values 0.618 | S. cerevisiae deletion strains, locus YOR069W, strain VPS5, hits give low values 0.69 | S. cerevisiae deletion strains, locus YOR070C, strain gyp1, hits give low values 0.593 | S. cerevisiae deletion strains, locus YOR080W, strain dia2, hits give low values 0.638 | S. cerevisiae deletion strains, locus YOR083W, strain WHI5, hits give low values 0.717 | S. cerevisiae deletion strains, locus YOR106W, strain vam3, hits give low values 0.507 | S. cerevisiae deletion strains, locus YOR136W, strain idh2, hits give low values 0.796 | S. cerevisiae deletion strains, locus YOR144C, strain elg1, hits give low values 0.68 | S. cerevisiae deletion strains, locus YOR184W, strain ser1, hits give low values 0.538 | S. cerevisiae deletion strains, locus YOR265W, strain rbl2, hits give low values 0.771 | S. cerevisiae deletion strains, locus YOR270C, strain vph1, hits give low values 0.467 | S. cerevisiae deletion strains, locus YOR290C, strain snf2, hits give low values 0.167 | S. cerevisiae deletion strains, locus YOR316C, strain cot1, hits give low values 0.852 | S. cerevisiae deletion strains, locus YPL051W, strain arl3, hits give low values 0.627 | S. cerevisiae deletion strains, locus YPL055C, strain LGE1, hits give low values 0.624 | S. cerevisiae deletion strains, locus YPL078C, strain atp4, hits give low values 0.767 | S. cerevisiae deletion strains, locus YPL106C, strain sse1, hits give low values 0.809 | S. cerevisiae deletion strains, locus YPL240C, strain hsp82, hits give low values 0.864 | S. cerevisiae deletion strains, locus YPL241C, strain CIN2, hits give low values 0.816 | S. cerevisiae deletion strains, locus YPR163C, strain tif3, hits give low values 0.876 | S. cerevisiae deletion strains, locus YPR167C, strain met16, hits give low values 0.725 | S. cerevisiae deletion strains, strain wtn01, hits give low values 0.511 | S. cerevisiae strains, strain wild type, hits give low values 0.605
inactive: S. cerevisiae deletion strains, locus YKL009W, strain mrt4, hits give low values 0.978 | S. cerevisiae deletion strains, locus YKL068W, hits give low values 0.994 | S. cerevisiae deletion strains, locus YKL085W, strain MDH1 (second series), hits give low values 0.972 | S. cerevisiae deletion strains, locus YKL085W, strain MDH1, hits give low values 0.972 | S. cerevisiae deletion strains, locus YKR026C, strain gcn3, hits give low values 0.992 | S. cerevisiae deletion strains, locus YLR102C, strain apc9, hits give low values 0.933 | S. cerevisiae deletion strains, locus YLR113W, strain HOG1, hits give low values 0.981 | S. cerevisiae deletion strains, locus YMR125W, strain sto1, hits give low values 1 | S. cerevisiae deletion strains, locus YMR307W, strain GAS1, hits give low values 0.731 | S. cerevisiae deletion strains, locus YNL183C, strain NPR1, hits give low values 0.922 | S. cerevisiae deletion strains, locus YNL248C, strain rpa49, hits give low values 0.912 | S. cerevisiae deletion strains, locus YNL250W, strain rad50, hits give low values 0.947 | S. cerevisiae deletion strains, locus YOL012C, strain htz1 0.268 | S. cerevisiae deletion strains, locus YOR231W, strain MKK1, hits give low values 0.972 | S. cerevisiae deletion strains, locus YPL256C, strain CLN2, hits give low values 1.01 | S. cerevisiae deletion strains, locus YPR119W, strain clb2, hits give low values 0.947 | S. cerevisiae deletion strains, locus YPR141C, strain kar3, hits give low values 0.987
